Assay results from PubChem BioAssay.
Results filed as inconclusive are left out. Active and inactive are the calls of the source.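 The calls were made as follows: active = GFP signal above the screen-wide mean plus 3 SD, that is over about 124.5% of the solvent control; inconclusive = no reading because the compound's own fluorescence disturbed strain identification; inactive = the rest.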

assay: modulators of AGP1-GFP expression in yeast TOR pathway, primary screen, cell-based, multiplex flow cytometry, S. cerevisiae (AID 1887); conditions: 3 h, at 10 µM, stronger effect = higher value;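 also: AGP1-GFP fusion strain of S. cerevisiae within a five-strain barcoded multiplex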

Question: With `CC(C)(C)OC(=O)N1CC(O)CC1C(=O)OCC(=O)c1ccc(Cl)cc1` (configuration not stated) as the compound, how does the GFP response, % of DMSO read?
Answer: The GFP response, % of DMSO was 105% (inactive).

Question: With `O=C(O)c1ccc(OCCn2ccnc2)cc1` as the compound, how does the GFP response, % of DMSO read?
Answer: The GFP response, % of DMSO was 112% (inactive).

Question: Which GFP response, % of DMSO does the source give for `CCOc1ccc2ccccc2c1CNc1nnnn1C` here?
Answer: Its GFP response, % of DMSO is 96.2% (inactive).

Question: With `COc1ccccc1N1C(=O)C2CC(C)=C(C)CC2C1=O` (configuration not stated) as the compound, how does the GFP response, % of DMSO read?
Answer: Its GFP response, % of DMSO is 104% (inactive).

Question: For `Cc1coc2c1c(C)cc1oc(=O)c(Cc3ccccc3)c(C)c12`, which GFP response, % of DMSO is on record?
Answer: Its GFP response, % of DMSO is 101% (inactive).

Question: With `COc1cc2c3c(c1)C(C)CC(C)(C)N3C(=O)C2=O` (configuration not stated) as the compound, how does the GFP response, % of DMSO read?
Answer: The GFP response, % of DMSO was 94.7% (inactive).

Question: With `NS(=O)(=O)c1cc2c(cc1Cl)NCNS2(=O)=O` as the compound, how does the GFP response, % of DMSO read?
Answer: The GFP response, % of DMSO was 123% (inactive).

Question: Which GFP response, % of DMSO does the source give for `O=C(O)C1Cc2ccccc2CN1S(=O)(=O)c1ccccc1` (configuration not stated) here?
Answer: Its GFP response, % of DMSO is 96.8% (inactive).

Question: For `COc1cccc(C2CC(=O)C3=C(C2)Nc2ccccc2N(C(=O)CCC(=O)O)C3c2ccc(F)cc2)c1` (configuration not stated), which GFP response, % of DMSO is on record?
Answer: The GFP response, % of DMSO was 93.8% (inactive).

Question: For `CCC(C(=O)Nc1ccc2c(c1)OCCO2)c1ccccc1` (configuration not stated), which GFP response, % of DMSO is on record?
Answer: Its GFP response, % of DMSO is 110% (inactive).

Question: With `COc1ccc(C2C(C(=O)c3ccco3)=C(O)C(=O)N2CC2CCCO2)cc1` (configuration not stated) as the compound, how does the GFP response, % of DMSO read?
Answer: Its GFP response, % of DMSO is 95.3% (inactive).

Question: For `C=CCNC(=O)c1ccc(-c2cccc([N+](=O)[O-])c2)o1`, which GFP response, % of DMSO is on record?
Answer: Its GFP response, % of DMSO is 95.1% (inactive).

Question: Which GFP response, % of DMSO does the source give for `CC12CCC(C(=O)N(CCC#N)CCC#N)(CC1=O)C2(C)C` (configuration not stated) here?
Answer: Its GFP response, % of DMSO is 108% (inactive).

Question: For `CC(=O)c1c(C)c(C)c2n1CCn1c(C)ccc1-2`, which GFP response, % of DMSO is on record?
Answer: The GFP response, % of DMSO was 107% (inactive).

Question: For `COc1cc2cc(C)nc(Cc3cccc4ccccc34)c2cc1OC`, which GFP response, % of DMSO is on record?
Answer: The GFP response, % of DMSO was 97.7% (inactive).

Question: For `Cc1oc2cc(O)cc(O)c2c(=O)c1-c1ccc2c(c1)OCCCO2`, which GFP response, % of DMSO is on record?
Answer: The GFP response, % of DMSO was 91.7% (inactive).

Question: For `O=CNC1CCCc2c1[nH]c1ccc(Cl)cc21` (configuration not stated), which GFP response, % of DMSO is on record?
Answer: Its GFP response, % of DMSO is 98.3% (inactive).
